# In PubChem BioAssay:
# Calls of active or inactive are those of the source.
# Assays:
# [1] = optical density shifts of acrAB sulA E. coli – strain DRC41, OD650, 48 h, E. coli filamentation inducer project, primary screen (AID 1152); settings: higher = more signal, called active from +8 up or from −8 down;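 note: E. coli MC1000 strain DRC41 lacking acrAB efflux pump and sulA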
# [2] = probe aLefty1 binding on compound microarray – biochemical, small-molecule microarray, 635/667 nm fluorescence, primary screen (AID 1153); settings: higher = more signal;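 note: score merges spot fluorescence with signal-to-noise ratio from the scanned slide images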
# [3] = plasmodial surface anion channel blockers, osmotic lysis – cell-based, P. falciparum Indochina, OD700, 1 h, primary screen (AID 1154); settings: P. falciparum Indochina infected RBC osmotic lysis, higher = more signal, called active from +8 up or from −8 down
# [4] = plasmodial surface anion channel blockers, osmotic lysis – cell-based, P. falciparum Indochina, OD700, 2 h, primary screen (AID 1155);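 note: lysis reports solute entry through the parasite surface anion channel PSAC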; settings: P. falciparum Indochina infected erythrocytes, higher = more signal, called active from +8 up or from −8 down
# [5] = changes in parasitized red cell lysis, either direction – P. falciparum Indochina, OD700, 3 h, PSAC antagonist project, primary screen (AID 1156); settings: P. falciparum-infected erythrocytes, osmotic lysis, higher = more signal, called active from +8 up or from −8 down
# [6] = plasmodial surface anion channel blockers, osmotic lysis – cell-based, P. falciparum Indochina, OD700, 18 h, primary screen (AID 1157); settings: P. falciparum Indochina infected erythrocytes, osmotic lysis OD700, 18 h; higher = more signal, called active from +8 up or from −8 down
# [7] = S6 kinase pathway phospho-S6 level changes – cell-based, A549, cytoblot, luminescence, serum-stimulated, primary screen (AID 1158); settings: 5 h, higher = more signal;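 note: serum-stimulated A549 lung adenocarcinoma cells; signal is phosphorylated S6 detected by cytoblot immunostaining with HRP secondary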
# [8] = molecular target: NADPH oxidase 2 (Homo sapiens) (UniProt P04839); assay: compounds shifting NOX2 Amplex Red fluorescence – cell-based, HEK293-NOX2, PMA-stimulated, NOX inhibitor project, primary screen (AID 1159); settings: 45 min, higher = more signal, called active from +8 up or from −8 down; note: test concentration not given here
# [9] = molecular target: NADPH oxidase 4 (Homo sapiens) (UniProt Q9NPH5); assay: compounds shifting NOX4 Amplex Red fluorescence – cell-based, HEK293-NOX4, tetracycline-induced, NOX inhibitor project, primary screen (AID 1160); settings: HEK293-NOX4, Amplex Red H2O2 fluorescence, 45 min; higher = more signal, called active from +8 up or from −8 down
# [10] = molecular target: NADPH oxidase 5 (Homo sapiens) (UniProt Q96PH1); assay: compounds shifting NOX5 Amplex Red fluorescence – cell-based, HEK293-NOX5, NOX inhibitor project, primary screen (AID 1161); settings: HEK293-NOX5, ionomycin, 45 min, higher = more signal
# NADPH oxidase 5 (Homo sapiens), sequence (Q96PH1 whole entry, looked up): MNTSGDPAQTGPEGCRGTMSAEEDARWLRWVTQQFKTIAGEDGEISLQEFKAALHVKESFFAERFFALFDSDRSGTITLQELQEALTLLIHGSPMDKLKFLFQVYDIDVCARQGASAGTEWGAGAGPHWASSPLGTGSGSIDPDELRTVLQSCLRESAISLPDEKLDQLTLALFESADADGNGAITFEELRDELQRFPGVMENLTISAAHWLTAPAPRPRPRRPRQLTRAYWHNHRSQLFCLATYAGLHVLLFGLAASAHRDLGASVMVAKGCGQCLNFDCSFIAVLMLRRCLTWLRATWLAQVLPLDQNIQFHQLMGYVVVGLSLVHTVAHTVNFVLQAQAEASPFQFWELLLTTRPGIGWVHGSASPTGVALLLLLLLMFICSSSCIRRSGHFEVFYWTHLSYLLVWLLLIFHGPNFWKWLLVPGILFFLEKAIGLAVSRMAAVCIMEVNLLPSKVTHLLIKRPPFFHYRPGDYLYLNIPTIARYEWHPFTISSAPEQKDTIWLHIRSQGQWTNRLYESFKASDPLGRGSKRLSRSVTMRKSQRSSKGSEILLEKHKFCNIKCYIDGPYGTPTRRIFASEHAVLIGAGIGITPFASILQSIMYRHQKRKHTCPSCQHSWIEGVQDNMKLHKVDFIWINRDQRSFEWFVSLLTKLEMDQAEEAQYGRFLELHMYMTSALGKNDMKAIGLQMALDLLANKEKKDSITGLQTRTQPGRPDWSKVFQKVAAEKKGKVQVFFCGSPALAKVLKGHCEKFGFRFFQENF
# NADPH oxidase 4 (Homo sapiens), sequence (Q9NPH5 whole entry, looked up): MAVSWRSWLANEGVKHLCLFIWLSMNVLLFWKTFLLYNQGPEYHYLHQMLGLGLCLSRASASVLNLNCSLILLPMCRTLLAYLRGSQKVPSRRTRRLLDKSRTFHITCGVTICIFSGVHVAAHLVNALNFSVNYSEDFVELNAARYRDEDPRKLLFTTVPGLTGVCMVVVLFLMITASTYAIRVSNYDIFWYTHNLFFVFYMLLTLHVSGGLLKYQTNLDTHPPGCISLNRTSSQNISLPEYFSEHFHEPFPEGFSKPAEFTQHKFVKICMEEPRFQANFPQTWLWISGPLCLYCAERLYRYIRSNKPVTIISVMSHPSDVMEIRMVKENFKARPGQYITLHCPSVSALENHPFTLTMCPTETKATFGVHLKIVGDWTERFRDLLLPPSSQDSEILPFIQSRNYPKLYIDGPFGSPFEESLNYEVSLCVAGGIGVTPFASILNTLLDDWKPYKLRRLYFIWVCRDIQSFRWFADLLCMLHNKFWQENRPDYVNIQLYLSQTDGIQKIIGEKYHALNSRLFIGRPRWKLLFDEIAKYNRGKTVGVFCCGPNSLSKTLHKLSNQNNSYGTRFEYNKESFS
# NADPH oxidase 2 (Homo sapiens), sequence (P04839 whole entry, looked up): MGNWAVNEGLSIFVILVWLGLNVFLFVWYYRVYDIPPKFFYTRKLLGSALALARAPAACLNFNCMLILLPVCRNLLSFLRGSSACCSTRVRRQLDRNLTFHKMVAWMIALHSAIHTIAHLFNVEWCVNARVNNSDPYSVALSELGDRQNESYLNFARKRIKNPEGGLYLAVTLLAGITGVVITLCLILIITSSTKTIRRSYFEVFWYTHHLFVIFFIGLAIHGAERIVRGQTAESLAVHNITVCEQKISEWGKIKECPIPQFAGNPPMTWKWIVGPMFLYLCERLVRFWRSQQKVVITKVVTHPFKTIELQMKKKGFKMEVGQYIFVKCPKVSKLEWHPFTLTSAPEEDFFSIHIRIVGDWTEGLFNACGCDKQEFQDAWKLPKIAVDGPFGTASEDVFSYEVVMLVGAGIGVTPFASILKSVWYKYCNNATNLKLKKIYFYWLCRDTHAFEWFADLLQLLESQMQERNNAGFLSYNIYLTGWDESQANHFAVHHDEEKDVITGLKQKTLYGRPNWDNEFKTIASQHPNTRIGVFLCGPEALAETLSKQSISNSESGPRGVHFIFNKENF
Compound,z-score [1],composite z-score [2],z-score [3],z-score [4],z-score [5],z-score [6],z-score [7],z-score [8],z-score [9],z-score [10]
[N-]=[N+]=NCc1ccccc1C[C@]1(C(=O)NCC(O)CO)N=C(c2ccc(OCCCO)cc2)O[C@H]1c1ccccc1 (stereo not given in full),0.243 (inactive),0.33,13.1 (active),0.998 (inactive),-0.593 (inactive),0.865 (inactive),-0.0127,2.49 (inactive),0.717 (inactive),-0.632
CCOC(=O)C[C@H]1[C@H](OC(=O)c2cc3ccccc3oc2=O)[C@@H](NC(=O)C2CCCCC2)c2cc(OCCCO)ccc2N1C(=O)c1ccccc1,1.67 (inactive),-0.147,0.388 (inactive),-0.269 (inactive),0.342 (inactive),-1.4 (inactive),1.18,-0.341 (inactive),0.609 (inactive),0.305
C=CCC(OC(C)=O)[C@@H]1[C@@H](N(Cc2ccc(-c3cccc(C(F)(F)F)c3)o2)C(=O)Cc2ccc(F)cc2)c2cc(OCCCO)ccc2N1C(=O)Cc1ccc(OC)cc1 (stereo not given in full),0.29 (inactive),-0.191,2.58 (inactive),-0.307 (inactive),-0.876 (inactive),-0.668 (inactive),0.317,-2.17 (inactive),0.269 (inactive),-0.0149
CCOC(=O)C[C@H]1[C@H](OC(=O)c2ccc(C(=O)c3ccccc3)cc2)[C@@H](NC(=O)c2ccc(-c3ccccc3)cc2)c2cc(OCCCO)ccc2N1C(=O)c1ccccc1,-0.948 (inactive),-0.199,0.358 (inactive),0.135 (inactive),-0.559 (inactive),-0.16 (inactive),0.0156,0.788 (inactive),0.379 (inactive),0.551
CN1C(=O)C2C=CC(C(O)c3ccccc3)N(Nc3ccccc3)C2C1=O (stereo not given),-1.78 (inactive),0.242,0.0961 (inactive),1.31 (inactive),0.595 (inactive),0.974 (inactive),-1.1,-1.67 (inactive),-3.82 (inactive),-3.23
O=C1O[C@H](c2ccccc2)[C@H](c2ccccc2)N2[C@H]1[C@@H](C(=O)N1CCN(c3ncccn3)CC1)[C@]1(C(=O)Nc3ccc(C#CC4=CCCCC4)cc31)[C@H]2c1ccc(O)cc1,0.635 (inactive),0.396,0.706 (inactive),0.574 (inactive),-0.313 (inactive),1.01 (inactive),0.538,0.852 (inactive),0.537 (inactive),0.837
COCCOC(=O)N1C(=O)[C@@]2(c3cc(C#CCCO)ccc31)[C@H](c1ccc(OCCO)cc1)N1[C@H](c3ccccc3)[C@H](c3ccccc3)OC(=O)[C@H]1[C@@H]2C(=O)N1CCN(c2ncccn2)CC1,-0.304 (inactive),0.372,5.15 (inactive),1.58 (inactive),-0.325 (inactive),0.411 (inactive),-0.113,1.89 (inactive),0.925 (inactive),1.32
